# Reference: ChEMBL document CHEMBL2218924, “A broad activity screen in support of a chemogenomic map for kinase signalling research and drug discovery” (Biochem J, 2013)
# Legend:
# [1] = target: MAP kinase-activated protein kinase 2 (Homo sapiens) (UniProt P49137); conditions: at 10 µM
# [2] = target: MAP kinase-activated protein kinase 3 (Homo sapiens) (UniProt Q16644); conditions: at 10 µM
# [3] = target: Serine/threonine-protein kinase MARK1 (Homo sapiens) (UniProt Q9P0L2); conditions: at 1 µM
# Chain of Serine/threonine-protein kinase MARK1 (Homo sapiens) (Q9P0L2 whole entry, looked up): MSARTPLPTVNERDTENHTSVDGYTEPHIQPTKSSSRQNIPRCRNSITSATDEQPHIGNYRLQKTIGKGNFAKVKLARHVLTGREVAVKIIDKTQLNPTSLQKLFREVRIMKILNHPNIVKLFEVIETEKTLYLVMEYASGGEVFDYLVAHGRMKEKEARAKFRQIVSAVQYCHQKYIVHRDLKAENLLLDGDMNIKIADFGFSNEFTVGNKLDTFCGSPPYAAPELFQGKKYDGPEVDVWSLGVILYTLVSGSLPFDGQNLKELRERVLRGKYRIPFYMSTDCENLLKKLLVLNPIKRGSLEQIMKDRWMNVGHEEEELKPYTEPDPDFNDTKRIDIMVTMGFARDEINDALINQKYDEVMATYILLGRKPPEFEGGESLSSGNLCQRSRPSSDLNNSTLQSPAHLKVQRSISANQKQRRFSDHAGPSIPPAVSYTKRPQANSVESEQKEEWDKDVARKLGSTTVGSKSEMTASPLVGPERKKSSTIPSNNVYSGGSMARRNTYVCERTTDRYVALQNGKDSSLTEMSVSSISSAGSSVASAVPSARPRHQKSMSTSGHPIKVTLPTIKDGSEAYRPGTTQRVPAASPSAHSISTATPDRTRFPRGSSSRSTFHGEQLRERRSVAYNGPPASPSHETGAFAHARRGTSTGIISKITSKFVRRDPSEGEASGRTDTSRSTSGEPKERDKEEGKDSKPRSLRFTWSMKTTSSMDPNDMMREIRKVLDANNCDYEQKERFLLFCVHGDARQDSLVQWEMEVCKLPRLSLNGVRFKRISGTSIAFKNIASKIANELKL
# [4] = target: Serine/threonine-protein kinase MARK1 (Homo sapiens) (UniProt Q9P0L2); conditions: at 10 µM
# [5] = target: Dual specificity mitogen-activated protein kinase kinase 1 (Homo sapiens) (UniProt Q02750); conditions: at 1 µM
# [6] = target: Dual specificity mitogen-activated protein kinase kinase 1 (Homo sapiens) (UniProt Q02750); conditions: at 10 µM
# [7] = target: Maternal embryonic leucine zipper kinase (Homo sapiens) (UniProt Q14680); conditions: at 1 µM
# [8] = target: Maternal embryonic leucine zipper kinase (Homo sapiens) (UniProt Q14680); conditions: at 10 µM
# [9] = target: Misshapen-like kinase 1 (Homo sapiens) (UniProt Q8N4C8); conditions: at 1 µM
# [10] = target: Misshapen-like kinase 1 (Homo sapiens) (UniProt Q8N4C8); conditions: at 10 µM
# [11] = target: T1, Dual specificity mitogen-activated protein kinase kinase 6 (Homo sapiens) (UniProt P52564); conditions: at 1 µM
# T1 sequence (whole entry): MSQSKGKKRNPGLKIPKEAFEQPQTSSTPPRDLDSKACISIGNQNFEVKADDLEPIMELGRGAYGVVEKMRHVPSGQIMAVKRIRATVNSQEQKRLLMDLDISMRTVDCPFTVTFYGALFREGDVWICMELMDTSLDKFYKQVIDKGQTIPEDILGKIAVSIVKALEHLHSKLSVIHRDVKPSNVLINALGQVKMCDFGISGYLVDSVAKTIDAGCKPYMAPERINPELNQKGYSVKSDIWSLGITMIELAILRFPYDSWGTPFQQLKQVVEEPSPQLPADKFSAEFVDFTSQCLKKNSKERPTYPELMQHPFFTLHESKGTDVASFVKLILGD
# [12] = target: T1, Dual specificity mitogen-activated protein kinase kinase 6 (Homo sapiens); conditions: at 10 µM
# [13] = target: T2, Dual specificity mitogen-activated protein kinase kinase 7 (Homo sapiens) (UniProt O14733); conditions: at 1 µM
# T2 sequence (whole entry): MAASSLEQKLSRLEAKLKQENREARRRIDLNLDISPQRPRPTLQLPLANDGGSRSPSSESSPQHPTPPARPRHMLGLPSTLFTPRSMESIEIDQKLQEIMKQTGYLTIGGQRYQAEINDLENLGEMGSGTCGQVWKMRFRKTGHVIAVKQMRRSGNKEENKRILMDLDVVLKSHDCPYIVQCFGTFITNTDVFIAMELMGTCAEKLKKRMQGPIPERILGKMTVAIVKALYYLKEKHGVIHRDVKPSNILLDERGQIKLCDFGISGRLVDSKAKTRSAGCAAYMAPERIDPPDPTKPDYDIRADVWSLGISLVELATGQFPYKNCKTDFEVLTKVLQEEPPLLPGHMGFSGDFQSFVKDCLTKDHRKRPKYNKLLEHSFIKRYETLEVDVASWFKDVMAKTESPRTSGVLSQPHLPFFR
# [14] = target: T2, Dual specificity mitogen-activated protein kinase kinase 7 (Homo sapiens); conditions: at 10 µM
# [15] = target: Myosin light chain kinase, smooth muscle (Homo sapiens) (UniProt Q15746); conditions: at 1 µM
# Chain of Myosin light chain kinase, smooth muscle (Homo sapiens) (Q15746 whole entry): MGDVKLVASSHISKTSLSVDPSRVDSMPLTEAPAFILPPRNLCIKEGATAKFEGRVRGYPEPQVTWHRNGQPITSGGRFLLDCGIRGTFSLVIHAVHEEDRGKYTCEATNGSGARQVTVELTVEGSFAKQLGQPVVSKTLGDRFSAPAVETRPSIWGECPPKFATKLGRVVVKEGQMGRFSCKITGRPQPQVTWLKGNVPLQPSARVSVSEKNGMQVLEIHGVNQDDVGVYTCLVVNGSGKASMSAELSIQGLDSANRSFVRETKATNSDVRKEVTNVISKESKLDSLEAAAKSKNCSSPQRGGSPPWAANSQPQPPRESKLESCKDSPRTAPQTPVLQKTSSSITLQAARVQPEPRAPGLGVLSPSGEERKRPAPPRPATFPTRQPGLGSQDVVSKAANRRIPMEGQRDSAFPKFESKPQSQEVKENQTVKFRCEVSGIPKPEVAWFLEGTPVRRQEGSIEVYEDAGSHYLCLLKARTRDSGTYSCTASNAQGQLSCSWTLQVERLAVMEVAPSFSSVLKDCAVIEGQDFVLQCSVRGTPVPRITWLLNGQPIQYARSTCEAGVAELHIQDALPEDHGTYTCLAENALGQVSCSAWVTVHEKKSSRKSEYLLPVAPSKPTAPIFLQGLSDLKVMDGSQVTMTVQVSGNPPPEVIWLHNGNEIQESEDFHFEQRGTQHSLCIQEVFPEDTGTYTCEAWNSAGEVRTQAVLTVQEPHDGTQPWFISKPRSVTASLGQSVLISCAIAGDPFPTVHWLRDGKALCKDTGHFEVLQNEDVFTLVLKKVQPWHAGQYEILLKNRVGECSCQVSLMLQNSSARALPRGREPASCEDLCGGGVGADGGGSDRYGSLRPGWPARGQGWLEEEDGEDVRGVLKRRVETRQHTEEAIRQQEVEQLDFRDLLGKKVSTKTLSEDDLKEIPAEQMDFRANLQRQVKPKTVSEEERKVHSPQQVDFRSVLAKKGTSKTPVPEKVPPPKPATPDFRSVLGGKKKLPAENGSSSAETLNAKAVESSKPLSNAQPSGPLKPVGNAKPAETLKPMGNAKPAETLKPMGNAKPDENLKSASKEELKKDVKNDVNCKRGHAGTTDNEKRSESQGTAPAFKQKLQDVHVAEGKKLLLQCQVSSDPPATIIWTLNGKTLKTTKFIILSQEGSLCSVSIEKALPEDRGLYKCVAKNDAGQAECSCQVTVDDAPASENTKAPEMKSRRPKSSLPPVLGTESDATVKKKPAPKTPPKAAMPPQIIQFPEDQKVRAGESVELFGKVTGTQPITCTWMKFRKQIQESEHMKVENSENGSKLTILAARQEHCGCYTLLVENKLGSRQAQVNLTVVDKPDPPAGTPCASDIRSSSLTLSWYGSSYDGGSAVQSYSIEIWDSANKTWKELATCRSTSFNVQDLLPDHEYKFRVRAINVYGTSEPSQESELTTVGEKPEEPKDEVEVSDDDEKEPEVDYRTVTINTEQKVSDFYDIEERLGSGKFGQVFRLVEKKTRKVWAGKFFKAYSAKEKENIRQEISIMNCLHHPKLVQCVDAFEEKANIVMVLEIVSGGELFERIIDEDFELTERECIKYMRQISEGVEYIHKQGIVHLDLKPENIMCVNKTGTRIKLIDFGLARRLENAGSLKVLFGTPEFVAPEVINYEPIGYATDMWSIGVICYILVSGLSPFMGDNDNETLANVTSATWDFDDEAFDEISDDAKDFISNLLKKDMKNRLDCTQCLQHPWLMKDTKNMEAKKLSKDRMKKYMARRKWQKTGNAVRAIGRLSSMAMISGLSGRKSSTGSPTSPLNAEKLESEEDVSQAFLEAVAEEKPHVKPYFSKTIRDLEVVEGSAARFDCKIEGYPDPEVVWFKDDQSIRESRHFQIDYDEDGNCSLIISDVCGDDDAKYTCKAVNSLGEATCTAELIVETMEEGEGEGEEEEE
# [16] = target: Myosin light chain kinase, smooth muscle (Homo sapiens) (UniProt Q15746); conditions: at 10 µM
# [17] = target: Mitogen-activated protein kinase kinase kinase 9 (Homo sapiens) (UniProt P80192); conditions: at 1 µM
# [18] = target: Mitogen-activated protein kinase kinase kinase 9 (Homo sapiens) (UniProt P80192); conditions: at 10 µM
# [19] = target: Serine/threonine-protein kinase MRCK alpha (Homo sapiens) (UniProt Q5VT25); conditions: at 1 µM
# Chain of Serine/threonine-protein kinase MRCK alpha (Homo sapiens) (Q5VT25 whole entry): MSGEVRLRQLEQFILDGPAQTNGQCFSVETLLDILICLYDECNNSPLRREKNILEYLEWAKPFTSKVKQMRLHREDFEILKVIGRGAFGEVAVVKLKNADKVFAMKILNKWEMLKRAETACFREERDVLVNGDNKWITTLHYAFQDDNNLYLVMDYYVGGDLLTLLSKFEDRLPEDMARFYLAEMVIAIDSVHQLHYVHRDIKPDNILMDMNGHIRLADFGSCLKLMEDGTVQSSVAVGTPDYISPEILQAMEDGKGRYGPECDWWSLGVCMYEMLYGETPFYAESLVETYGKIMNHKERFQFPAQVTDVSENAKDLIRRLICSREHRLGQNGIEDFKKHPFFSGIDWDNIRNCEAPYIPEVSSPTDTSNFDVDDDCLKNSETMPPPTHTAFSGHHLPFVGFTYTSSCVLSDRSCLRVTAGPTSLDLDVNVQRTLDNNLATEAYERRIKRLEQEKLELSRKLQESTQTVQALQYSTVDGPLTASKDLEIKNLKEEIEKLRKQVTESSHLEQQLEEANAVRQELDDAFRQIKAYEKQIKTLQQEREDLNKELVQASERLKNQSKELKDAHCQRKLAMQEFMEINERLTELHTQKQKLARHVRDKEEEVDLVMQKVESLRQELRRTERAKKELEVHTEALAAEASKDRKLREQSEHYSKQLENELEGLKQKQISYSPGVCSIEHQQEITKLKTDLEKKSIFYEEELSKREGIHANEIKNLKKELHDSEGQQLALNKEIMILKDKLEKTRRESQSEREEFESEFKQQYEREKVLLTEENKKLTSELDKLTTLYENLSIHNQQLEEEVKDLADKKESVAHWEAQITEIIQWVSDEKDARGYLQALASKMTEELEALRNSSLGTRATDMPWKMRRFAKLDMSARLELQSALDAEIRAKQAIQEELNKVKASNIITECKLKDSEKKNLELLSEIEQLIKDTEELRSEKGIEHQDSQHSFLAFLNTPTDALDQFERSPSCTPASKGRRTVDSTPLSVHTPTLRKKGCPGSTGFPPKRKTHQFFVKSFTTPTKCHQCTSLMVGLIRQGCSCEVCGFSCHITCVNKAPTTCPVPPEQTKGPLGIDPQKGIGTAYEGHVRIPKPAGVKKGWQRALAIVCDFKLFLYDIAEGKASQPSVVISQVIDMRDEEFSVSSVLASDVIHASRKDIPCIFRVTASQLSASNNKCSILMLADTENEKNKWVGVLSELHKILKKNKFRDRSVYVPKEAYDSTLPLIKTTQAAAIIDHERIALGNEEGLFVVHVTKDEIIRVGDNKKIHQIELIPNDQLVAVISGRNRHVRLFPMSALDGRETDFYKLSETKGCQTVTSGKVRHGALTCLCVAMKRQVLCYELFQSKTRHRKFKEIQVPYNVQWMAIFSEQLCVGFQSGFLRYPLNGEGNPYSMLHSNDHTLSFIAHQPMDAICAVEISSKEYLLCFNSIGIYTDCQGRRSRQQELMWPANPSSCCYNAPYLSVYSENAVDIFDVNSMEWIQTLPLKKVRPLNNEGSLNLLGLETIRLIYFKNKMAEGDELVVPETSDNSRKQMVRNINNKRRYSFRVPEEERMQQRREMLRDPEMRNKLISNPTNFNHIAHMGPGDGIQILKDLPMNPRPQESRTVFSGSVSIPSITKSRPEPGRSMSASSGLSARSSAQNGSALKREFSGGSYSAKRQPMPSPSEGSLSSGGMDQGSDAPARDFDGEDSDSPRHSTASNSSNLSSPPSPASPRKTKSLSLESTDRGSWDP
# [20] = target: Serine/threonine-protein kinase MRCK alpha (Homo sapiens) (UniProt Q5VT25); conditions: at 10 µM
# Chain of MAP kinase-activated protein kinase 2 (Homo sapiens) (P49137 whole entry, looked up): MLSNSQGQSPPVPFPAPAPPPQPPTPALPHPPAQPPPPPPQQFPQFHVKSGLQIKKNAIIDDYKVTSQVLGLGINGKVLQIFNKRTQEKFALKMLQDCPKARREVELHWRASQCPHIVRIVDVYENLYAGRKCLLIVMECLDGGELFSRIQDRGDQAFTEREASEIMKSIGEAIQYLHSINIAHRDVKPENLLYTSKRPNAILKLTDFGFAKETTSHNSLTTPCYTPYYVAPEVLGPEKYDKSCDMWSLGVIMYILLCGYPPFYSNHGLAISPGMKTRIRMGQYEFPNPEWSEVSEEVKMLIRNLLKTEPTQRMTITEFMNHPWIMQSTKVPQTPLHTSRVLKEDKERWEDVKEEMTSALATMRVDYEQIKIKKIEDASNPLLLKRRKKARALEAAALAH
SMILES,residual activity [1] [%],residual activity [2] [%],residual activity [3] [%],residual activity [4] [%],residual activity [5] [%],residual activity [6] [%],residual activity [7] [%],residual activity [8] [%],residual activity [9] [%],residual activity [10] [%],residual activity [11] [%],residual activity [12] [%],residual activity [13] [%],residual activity [14] [%],residual activity [15] [%],residual activity [16] [%],residual activity [17] [%],residual activity [18] [%],residual activity [19] [%],residual activity [20] [%]
O=C1NC(=O)c2cc(Nc3ccc(F)cc3)c(Nc3ccc(F)cc3)cc21,93,69,82,75,109,122,89,76,83,71,72,58,98,97,55,70,86,75,100,111
c1ccc(-c2n[nH]cc2-c2ccnc3ccccc23)nc1,109,125,93,81,–,–,97,82,72,27,75,48,–,87,77,97,100,103,102,100
Oc1c2ccccc2c2c3c(cccc13)N=N2,69,103,38,6,75,50,13,0,86,50,82,13,58,6,29,3,13,4,115,116
CCN(CC)C(=O)c1ccc(Nc2nc(OCC3CCCCC3)c3nc[nH]c3n2)cc1,39,69,60,17,48,48,40,3,94,63,75,41,56,16,–,–,2,1,99,73
O=C1Nc2ccccc2/C1=C1/Nc2ccccc2/C1=N\OCCC(O)CO (stereo not given),61,80,40,8,26,21,7,5,44,17,51,7,54,5,26,20,2,2,111,107
O=C1Nc2ccc(Br)cc2/C1=C\c1cc2c([nH]1)CCCC2,106,101,72,59,–,–,78,–,–,–,76,84,–,–,83,84,63,49,108,110
Cn1nc2c3c(cccc31)C(=O)c1ccccc1-2,73,66,76,62,95,91,67,59,93,80,–,70,84,53,65,49,74,28,108,99
COc1cc2ncnc(Nc3ccc(NC(=O)c4ccccc4)cc3)c2cc1OC,98,93,105,95,–,–,77,50,–,92,–,97,92,74,77,96,72,22,105,–
Cc1nc2cc3nc(-c4cccs4)cnc3cc2n1C,114,100,107,100,120,91,89,67,112,98,75,149,109,110,82,105,86,44,116,102
Cc1ccc(NC2=CC(=O)c3sc(C)nc3C2=O)cc1,87,61,87,80,99,116,95,85,106,94,–,104,74,101,101,82,98,90,95,91
Nc1ccc2ncnc(NCCc3ccc(Oc4ccccc4)cc3)c2c1,106,105,87,62,99,101,63,40,101,82,90,82,73,96,104,64,–,80,131,124
O=[N+]([O-])c1ccc(-c2nc(-c3ccc(F)cc3)c(-c3ccncc3)[nH]2)cc1,102,104,91,90,109,127,97,87,74,63,50,4,101,98,100,86,–,83,126,98
CC(=O)c1ccc(N2CCOCC2)cc1O,–,111,93,91,102,–,90,100,108,88,75,91,104,96,83,85,89,97,105,92
Nc1cccc(-c2cc3c(Oc4cccc(O)c4)ncnc3[nH]2)c1,82,–,51,11,94,102,73,29,41,7,74,20,80,70,85,25,7,1,123,–
CC[n+]1c(/C=C/N(C)c2ccccc2)n(-c2ccccc2)c2ccc(-c3nc4ccccc4s3)cc21,63,86,108,111,138,95,91,46,102,84,80,133,108,107,80,34,105,103,99,122
